Screening results as filed in PubChem BioAssay.
Hits are enriched below; roughly 8.3% of the tested compounds scored in any of these assays.
MCF10A rereplic: DNA re-replication induction in MCF 10a cells; Potency, µM (highest dose often 46.1 µM), for the others: at the highest dose activity, positive = re-replication, hits mostly activators; 350,000 compounds, 2.9% hits; MCF 10A DNA re-replication, Hoechst nuclear intensity, 48 h; note: potency is the fitted concentration of half-maximal effect; % of control where 0% means no effect; nearly all actives have a fitted effect of over 50% in size
Gal4-VP16 FLuc: Gal4-VP16 reporter inhibition counter-screen; 310,000 compounds, 3.5% hits; Potency, µM (titrated, usually from 53.6 µM), without a hit: top-dose activity, negative = inhibition, most hits filed as inhibitors; AID 2546; Drosophila S2 Gal4-VP16 UAS-luciferase, luminescence, 20 h;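 note: Gal4-VP16 expression switched on by copper sulfate through the metallothionein promoter; potency is the fitted concentration of half-maximal effect; % is set by controls: 0 for no effect and ±100 for the full control effect; nearly all actives have a fitted effect of over 50% in size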
SW480 rerep: DNA re-replication induction in SW480 cells | SW480 DNA re-replication, Hoechst DNA content imaging, 48 h | Potency, µM (highest dose often 46.1 µM), inactives show top-dose re-replication activation, hits mostly activators | 340,000 compounds, 1.8% hits; note: potency is the fitted concentration of half-maximal effect; % of control where 0% means no effect; nearly all actives have a fitted effect of over 55% in size
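Cells (250 per well) received 23 nL compound or DMSO by pin tool and were kept 48 hr at 37 C, 5% CO2. Nuclei were then stained with Hoechst for 40 min and scanned for DNA content.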
BCR signal inh: blocks chronic active B-cell receptor signaling | 340,000 compounds, 0.05% hits | Potency, µM (highest dose often 46.1 µM), inactives show at the highest dose activity change, negative = inhibition, usual class: inhibitors | AID 493014 | ABC-DLBCL IkBa-CBG/CBR reporter, luminescence ratio, 4 h; active = well fitted inhibition curve with a large enough effect in the signal ratio, with a control signal flat, not every such curve was filed as active; inconclusive = small, poorly fitted or top-dose-only effect, or effect the other way, or a change in a side signal; the % refers to the signal ratio;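 note: potency is the fitted concentration of half-maximal effect; plate controls were basal doxycycline-induced cells for no effect and cells given 10 µM MG132 for full effect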
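Cell line TMD8 (human ABC DLBCL), stably expressing tet-inducible CBG68-IkBa fusion and CBR; IMDM/0.5% FBS; cpd up to 46 uM; dox induction, 4 h, 37C/5% CO2; dual luminescence; green/red ratio; MG132 control.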
RORg inh: ROR gamma (mouse) transcription inhibition | Drosophila S2 Gal4-RORgamma UAS-luciferase reporter, 20 h | AID 2551 | Potency, µM (series often up to 53.6 µM), without a hit: top-dose activity change, negative = inhibition, most hits filed as inhibitors | 310,000 compounds, 5.4% hits | P51450; note: potency is the fitted concentration of half-maximal effect; % is set by controls: 0 for no effect and ±100 for the full control effect; nearly all actives have a fitted effect of over 60% in size
Target sequence (P51450 whole entry, looked up, the tested form may be a part): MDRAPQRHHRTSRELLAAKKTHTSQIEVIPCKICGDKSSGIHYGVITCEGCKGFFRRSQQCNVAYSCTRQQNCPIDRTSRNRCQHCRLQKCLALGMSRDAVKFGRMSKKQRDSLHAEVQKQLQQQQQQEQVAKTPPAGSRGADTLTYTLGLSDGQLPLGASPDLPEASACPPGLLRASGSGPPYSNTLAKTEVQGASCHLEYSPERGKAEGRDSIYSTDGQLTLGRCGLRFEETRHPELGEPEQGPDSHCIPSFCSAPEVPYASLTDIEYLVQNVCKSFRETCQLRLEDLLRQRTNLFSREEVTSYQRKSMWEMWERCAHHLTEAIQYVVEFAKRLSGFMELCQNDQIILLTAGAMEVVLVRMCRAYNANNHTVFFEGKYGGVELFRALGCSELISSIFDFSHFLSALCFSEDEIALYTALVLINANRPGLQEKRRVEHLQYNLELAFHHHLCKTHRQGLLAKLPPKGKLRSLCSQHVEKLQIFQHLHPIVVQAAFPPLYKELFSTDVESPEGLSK
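Read-out: Photinus luciferase luminescence; inhibitors lower reporter signal. Insect Schneider cells with Gal4-ROR gamma fusion under metallothionein promoter, UAS reporter; 700 uM final copper sulfate induction, 20 hr, ambient temperature.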
Giardia kill: Giardia lamblia killing. 340,000 compounds, 0.15% hits. Giardia lamblia trophozoite viability. activity change, % at 7.66 µM, hits read low. AID 540267; in the data active = activity change below about -80%; inconclusive = between about -30% and that limit;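 note: parasites exposed to compound for two days anaerobically before the ATP read; % is set by controls: 0 for no effect and ±100 for the full control effect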
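Anaerobic 48 hrs incubation at 37 deg C of 100 trophozoites/well with test compounds; ATPLite 1-Step luminescence, 15-30 min RT, reports cellular ATP as viability.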
An asterisk follows results filed as active; ? = inconclusive; / = no result shown; [ ] = dose if it differs, or a comment. Unless noted, calls come from the whole dose curve; as a rule, active = well fitted curve in the direction sought with a large enough effect; inconclusive = small, poorly fitted or top-dose-only effect, or another doubt; inactive = no such curve, though single readings can be large; an effect the other way counts as inactive or inconclusive.

SMILES	MCF10A rereplic	Gal4-VP16 FLuc	SW480 rerep	BCR signal inh	RORg inh	Giardia kill
C/C(O)=C(\C#N)c1nc2ccccc2[nH]1	12%	14µM*	-14%[9.22 µM]	?	?	-2
Cc1cc(C)c(S(=O)(=O)/N=C2\C=C(NS(=O)(=O)c3ccccc3)C(=O)c3ccccc32)c(C)c1	14%	7%	-6%	3%	-9%	14
COC(=O)c1cc(Cl)c(NC(=O)/C=C/c2ccc(Cl)cc2)cc1OC	?	-9%[0.365 µM]	?	?	?	9
O=C(Nc1nc2ccccc2s1)c1ccccc1[N+](=O)[O-]	0.73µM*	20%	-24%	?	?	-8
C/C(N)=C(/C#N)C(=O)COC(=O)CCSc1ccccc1Cl	2%	?	2%	?	11µM*	-4
O=C(Oc1ccc([N+](=O)[O-])cc1)C1CC(=O)N(c2ccc3c(c2)OCCO3)C1 (stereo not drawn)	1%	/	-1%	1%	/	-6
CC12C=C(/C=C/C=C/c3ccco3)C(C)(C1)C(/C=C/c1ccco1)CC2=O (stereo not drawn)	/	-2%[10 µM]	/	/	21%[10 µM]	/
O=C(C[C@@H]1C/C=C/CC[C@H](Cc2ccc(F)cc2)C(=O)OC[C@@H](Cc2ccccc2)NC1=O)N[C@H](CO)Cc1ccccc1	7.3µM*	/	?	?	/	-29
C/C(=N\NC(=S)NCC(C)(C)C)c1cc(F)cc(F)c1O	5%	4µM*	-63%	-12%	2.8µM*	-8
COC(=O)c1cc(OC)c(OC)cc1NC(=S)Nc1cccc(Cl)c1	-1%	6.3µM*	1%	3%	4µM*	6
Cc1cc(Br)ccc1OCCCCNCCO	7%	1%	-1%	0%	-1%	10
CC(C)N(C(=O)Nc1ccc2nsnc2c1)C(C)C	16µM*	-20%	?	?	-11%	1
O=C(Nc1ccc2ccccc2c1)c1ccc(Cl)cc1Cl	-2%	?	10%	11%	7.9µM*	4
C/C(=N\NC(=O)c1ccc(F)cc1)c1ccc(N2CCOCC2)cc1	-1%	-3%	6%	?	-21%	-10
COC(=O)[C@@H]1CC[C@H](C)[C@@H](c2ccc(C)cc2)N1C(=O)c1ccc(/C=N/O[C@@H](C)CN2CCCCc3nc(C)c(C)cc32)cc1	?	20µM*	25%	-1%	?	/
O=C(NNC(=S)Nc1ccccc1C(F)(F)F)c1cccnc1	-10%[9.22 µM]	-14%	10%	?	-22%	-18
COc1cccc(C(C[N+](=O)[O-])c2c(C)[nH]n(-c3ccccc3)c2=O)c1 (stereo not drawn)	18%	7.9µM*	?	?	?	2
Cc1ccc(S(=O)(=O)Nc2ccc(S(=O)(=O)Nc3nccs3)cc2)c([N+](=O)[O-])c1	12%	?	-5%	-4%	?	-3
Cc1nn(C)c(Sc2ccccc2N)c1[N+](=O)[O-]	2%	-16%[10 µM]	-61%	?	?	-1
COc1cc(/C=N/NC(=O)CC23CC4CC(CC(C4)C2)C3)cc(Br)c1OCC(=O)N(C)C	18µM*	?	7%	1%	12%	-9
Cn1nccc1C(=O)NC1CCCc2c1cnn2-c1ccc(C(C)(C)C)cc1 (stereo not drawn)	18µM*	2.5µM*	?	?	?	11
CCCN(CCC)C(=O)c1cc(-c2ccc3c(c2)OCO3)nc2ccccc12	?	-11%	?	?	33%	-14
CCOC(=O)/C=C/C(=O)Nc1ccc(S(=O)(=O)Nc2c(C)cc(C)cc2C)cc1	16µM*	0%	?	-1%	-35%	7
O=C(O)c1ccc(N/N=C/c2ccncc2)cc1	-2%	?	4%	?	-39%	-2
COc1ccccc1CNc1ncncc1-c1ccccc1OC	/	16µM*	/	/	?	/
SMILES	MCF10A rereplic	Gal4-VP16 FLuc	SW480 rerep	BCR signal inh	RORg inh	Giardia kill
CC(C)C[C@@H](CNCC(=O)[C@H](C)NC(=O)c1[nH]cnc1C(=O)N[C@H](CN)CC(C)C)NC(=O)c1nc[nH]c1C(=O)N[C@@H](C)C(=O)O	?	/	1%	/	/	4
COc1ccc(S(=O)(=O)N2CCN(C(=O)c3ccc(C)o3)CC2)cc1	14%	-2%	1%	-13%	-3%	7
CNC(=S)N/N=C/c1cc(Br)cc(Br)c1O	7.3µM*	3.2µM*	/	?	3.2µM*	-5
Cn1c2ccccc2c2nnc(SCCOc3ccccc3)nc21	/	/	/	/	/	-2
O=C(c1ccc2ccccc2n1)N1CCN(Cc2c(F)cccc2Cl)CC1	?	22%	7%	-10%	-10%	-7
COc1ccc(NC(=O)CCC(=O)Nc2cc(OC)c(NC(=O)c3cccs3)cc2OC)cc1	-2%	2%	-3%	22%	38%	26
Nc1nnc(SCC(=O)c2ccccc2)s1	2%	-14%	-5%[9.22 µM]	?	-3%	-5
Cc1ccn2c(NC3CCCC3)c(-c3ccsc3)nc2c1	-19%	1%	3%	?	11µM*	-2
CNC(=O)C(=O)Nc1ccc2c(c1)N(S(=O)(=O)c1cccs1)CCC2	1%	/	-2%	1%	/	-2
O=C(Nc1ccc(Br)cc1F)c1cc(S(=O)(=O)NC2CCCC2)ccc1F	/	/	/	-3%	/	/
Cc1cc2cc(CNC(=S)NC3CCCCC3)ccc2n1C	29%	?	?	-12%	14µM*	24
Cc1cccnc1NC(=O)c1ccc(Cl)c(S(=O)(=O)N2CCCCCC2)c1	49%	?	6%	?	4µM*	6
COc1cccc(NC(=O)CCNC(=O)C2CCN(S(=O)(=O)c3ccc(F)cc3)CC2)c1	2%	-4%	7%	-2%	1%	13
CC(=O)Nc1nonc1-c1ccccc1	0%	1%	-2%	3%	-18%	9
NC(=S)NN=C1C2CC3CC(C2)CC1C3	19%	?	?	?	2µM*	-13
CCOC(=O)C(CCCOc1ccc(C)cc1)C(=O)OCC	-5%	-20%	0%	?	33%	3
CC[C@H](C)[C@H](NC(=O)[C@@H](NC(=O)CNC(=O)[C@@H](N)CC(C)C)[C@@H](C)O)C(=O)N1CCC[C@H]1C(=O)NCC(=O)O	/	-6%	/	/	4%	/
